Only some compounds are listed: those with a hit (about 19% of all), similar ones and a draw of the others.
IL-1B inflam inh: inhibitors of inflammasome signaling (IL-1 beta secretion); THP-1 LPS/ATP IL-1B secretion, AlphaLISA, 16 h; active compounds read low; activity change, % at 57.5 µM; 360,000 compounds, 4.7% hits; AID 743279; in the data active means activity change below about -50%; inconclusive means mostly about -30% to -49%; further: on the % scale 0 is the no-effect control and ±100 the full control effect
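THP-1 cells pretreated 1 hr with compounds (up to 57.5 uM final), then stimulated with LPS (250 ng/mL final) plus ATP (1.25 mM final); secreted IL-1B measured by AlphaLISA after 16 hr, decreased signal indicating inhibition.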
TDP1 cell noCPT: qHTS for Inhibitors of human tyrosyl-DNA phosphodiesterase 1 (TDP1): qHTS in cells in absence of CPT; DT40 Tdp1-/- hTDP1 cells, no CPT, ATP luminescence, 48 h; Potency, µM (titrated, usually from 46.2 µM), without a hit: at the top dose activity change, negative = growth inhibition, hits mostly inhibitors; 420,000 compounds, 15% hits; further: potency means the concentration at half of the fitted maximal effect; on the % scale 0 is the no-effect control and ±100 the full control effect; nearly all actives have a fitted effect of over 55% in size
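Seeded 400 DT40-hTDP1 cells/well (vehicle DMSO, no 20 nM CPT); pinned compounds; ≥48 hr at 37 °C; CellTiter-Glo luminescence as viability measure.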
TDP1 cell CPT: growth inhibition of DT40 Tdp1-/-;hTDP1 cells with camptothecin (screen for TDP1 inhibitors). chicken DT40 Tdp1-/-;hTDP1 cells + 20 nM CPT, ATP luminescence, 48 h. Potency, µM (top dose mostly 46.2 µM), for the others: top-dose activity change, negative = growth inhibition, most hits filed as inhibitors. 420,000 compounds, 12% hits; further: potency means the concentration at half of the fitted maximal effect; on the % scale 0 is the no-effect control and ±100 the full control effect; nearly all actives have a fitted effect of over 55% in size
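Cell growth measured by CellTiter-Glo luminescence after a minimum 48 h, 37 C compound exposure with 20 nM CPT in Tdp1-knockout DT40 cells stably expressing hTDP1, seeded 400/well; qHTS titration format.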
MCF10A rerep: induces DNA re-replication in MCF 10a normal breast cells; MCF 10A DNA re-replication, Hoechst nuclear intensity, 48 h; Potency, µM (highest dose often 46.1 µM), for the others: at the highest dose activity, positive = re-replication, usual class: activators; 350,000 compounds, 2.9% hits; further: potency means the concentration at half of the fitted maximal effect; % of control where 0% means no effect; nearly all actives have a fitted effect of over 50% in size
SW480 rerep: inducers of DNA re-replication in SW480 colon cancer cells | SW480 DNA re-replication, Hoechst DNA content imaging, 48 h | Potency, µM (series often up to 46.1 µM), for the others: at the highest dose re-replication activation, usual class: activators | 340,000 compounds, 1.8% hits | AID 624297; further: potency means the concentration at half of the fitted maximal effect; % of control where 0% means no effect; nearly all actives have a fitted effect of over 55% in size
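Image-based read-out: total Hoechst fluorescence of nuclei (405 nm excitation, 500-530 nm emission), with hits raising the fraction of high-intensity nuclei. SW480 colon cells incubated 48 hr with compounds at 37 C.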
Chronic BCR inh: blocks chronic active B-cell receptor signaling; ABC-DLBCL IkBa-CBG/CBR reporter, luminescence ratio, 4 h; 340,000 compounds, 0.05% hits; Potency, µM (doses to about 46.1 µM), inactives show at the top dose activity change, negative = inhibition, most hits filed as inhibitors; active means well fitted inhibition curve with a large enough effect in the signal ratio, with a control signal flat, not every such curve was filed as active; inconclusive means small, poorly fitted or top-dose-only effect, or effect the other way, or a change in a side signal; the % refers to the signal ratio;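 further: potency means the concentration at half of the fitted maximal effect; plate controls were basal doxycycline-induced cells for no effect and cells given 10 µM MG132 for full effect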
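Concentration-response series (up to 46 uM) were applied to TMD8 dual-reporter cells for 4 h at 37C with doxycycline. Green/red ratio, after filter-overlap correction, defined %Activity; red signal alone was normalised to basal cells and zero luminescence.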
* = called active by the depositor; ? = inconclusive; · = no result given; [ ] = dose if it differs, or a comment. Unless noted, the call rests on the fitted dose curve; in most records, active means well fitted curve in the direction sought with a large enough effect; inconclusive means small, poorly fitted or top-dose-only effect, or another doubt; inactive means no such curve, though single readings can be large; an effect the other way counts as inactive or inconclusive.

SMILES | IL-1B inflam inh | TDP1 cell noCPT | TDP1 cell CPT | MCF10A rerep | SW480 rerep | Chronic BCR inh
CCOC(=O)C(C(=O)Nc1ccccc1)C1CCCCC1 (centres undefined) | -21.0 | -4.3% | 1.4% | 1.5% | -2.9% | 0.6%
COc1cccc(-c2ccnc(-n3ncc(C(=O)NCC4(N5CCCCC5)CCCC4)c3C)n2)c1 | · | -17.3% | 10.2%[9.04 µM] | · | · | ·
Cc1cc(C)cc(Nc2nc3c(S(=O)(=O)c4cccc(Cl)c4)nnn3c3ccsc23)c1 | · | 2.2% | -12.8% | · | · | ·
CCOc1ccc(C(=O)c2cn(CC(=O)Nc3cc(OC)ccc3OC)c3cc(OC)c(OC)cc3c2=O)cc1 | · | 16.4µM* | 23.1µM* | · | · | ·
CCN(C)C1CN(Cc2cn(CCCC(=O)OC)nn2)S(=O)(=O)C1 (centres undefined) | 47.6 | -0.6% | -7.6% | · | · | ·
O=C(CSc1nc2c(oc3ccccc32)c(=O)n1Cc1ccco1)Nc1cccc(Cl)c1 | · | 20.6µM* | ? | · | · | ·
Cn1c(=O)c2c(ncn2CC(=O)N/N=C/C=C/c2ccccc2)n(C)c1=O | 0.0 | -4.4% | -7.1% | -3.0% | · | -20.2%
N#CC1c2ccccc2-c2ccccc2N1C(=O)c1ccccc1 (centres undefined) | 63.9 | 5.8µM* | 5.8µM* | · | · | ·
Cn1c2ccsc2c2ncn(Cc3ccccc3F)c(=O)c21 | · | · | · | ? | -58.1% | ?
Cc1ccc(S(=O)(=O)CCC(=O)OCC(=O)N(C)c2ccccc2)cc1 | -11.6 | -13.0% | -25.6% | 21.1% | -64.4% | ·
COc1ccc(CNC(=O)C(=O)NCC(c2cccnc2)N2CCN(c3ccccc3F)CC2)cc1 (centres undefined) | · | 18.4µM* | 11.6µM* | · | · | ·
Cc1c(CC(=O)O)c(=O)oc2cc(OCc3ccc(Br)cc3)ccc12 | 1.7 | 4.6% | 0.2% | 5.1% | 1.9% | 3.8%
NC(c1csc(Nc2ccc(C(=O)NCCO)cc2)n1)C1CCCCC1 (centres undefined) | -0.2 | 6.51µM* | 10.3µM* | · | · | ·
Cc1nn(Cc2ccccc2Cl)c(C)c1NC(=O)/C=C/c1cnn(C)c1 | 10.6 | ? | -25.1% | 2.1% | -6.7% | -0.7%
CCOC(=O)N1CCN(C(=O)c2oc3ccc(S(=O)(=O)N4CCOCC4)cc3c2C)CC1 | 13.3 | -26.7% | -6.3% | -2.7% | -10.1% | -5.2%
O=c1c2ccccc2oc2cc(O)c(C3COCC(CO)C(O)C(O)C3O)c(O)c12 (centres undefined) | · | 0.0% | 10.2% | · | · | ·
COc1ccccc1S(=O)(=O)NCc1ccc(C(=O)NC2CCC(O)CC2)cc1 (centres undefined) | 0.0 | -28.6% | ? | ? | -2.9% | -0.4%
NC(=NC1CCCCC1)NS(=O)(=O)c1ccccc1 | 19.5 | -6.0% | 33.9% | 1.7% | -4.7% | 1.0%
CCn1c(CN2CCN(c3ccc(OC)cc3)CC2)nc2cc(S(=O)(=O)N(C)C)ccc21 | 42.1 | ? | 20.6µM* | 10.8% | ? | -8.9%
CCOc1cc(C(=O)OC(C(=O)NC(=O)NC)c2ccccc2)ccc1OCC(=O)N1CCOCC1 (centres undefined) | 14.3 | 18.4µM* | 18.4µM* | -4.3% | -5.7% | ?
Cc1ccc(C(=O)c2cc([N+](=O)[O-])ccc2N2CCOCC2)cc1 | 35.7 | 2.06µM* | 2.06µM* | 3.66µM* | 3.66µM* | -3.8%
Cc1nn(Cc2ccc(Cl)cc2Cl)c(C)c1NC(=O)NC12CC3CC(CC(C3)C1)C2 | -23.5 | 18.4µM* | 20.6µM* | ? | 2.7% | 1.2%
Cn1c(=O)c2c(-c3ccccc3)n3c4ccccc4nc(-c4ccccc4)c3c2n(C)c1=O | · | 14.6µM* | ? | · | · | ·
FC(F)Oc1ccc(NC(=S)N2CCc3ccccc32)cc1 | -61.4* | ? | -6.8% | -0.5% | -4.7% | -10.6%
Cc1ccccc1NC(=S)NCc1cccn1C | 5.4 | -0.7% | 2.6% | 5.2% | -6.8% | -0.6%
SMILES | IL-1B inflam inh | TDP1 cell noCPT | TDP1 cell CPT | MCF10A rerep | SW480 rerep | Chronic BCR inh
COc1ccc(C(=O)Nc2cc3c4c(c2)C(C)C(=O)N4CCC3)c(OC)c1 (centres undefined) | -13.1 | ? | ? | 22.6% | -190.5% | -10.1%
CC(C(=O)NCc1ccccc1Cl)N1C(=O)c2ccccc2C1=O (centres undefined) | 28.4 | 4.1% | -10.1% | 4.5% | -5.6% | -2.1%
O=C(Nc1ccc2c(c1)CCO2)Nc1nnc([C@H]2C[C@H](O)[C@@H](CO)O2)s1 | 24.6 | 5.0% | -19.6% | · | · | ·
CC(=O)Nc1cccc(NC(=O)Nc2cccc(F)c2)c1 | -3.1 | ? | -14.1% | 2.0% | 3.4% | 7.1%
O=C1/C(=C\c2cc([N+](=O)[O-])ccc2O)SC(=S)N1Cc1ccc(Cl)cc1 | -10.1 | 3.66µM* | 16.4µM* | ? | -8.3% | 13.8%
Cc1ccc2oc(/N=C(\N)NC(=O)C3CC3)nc2c1 | -20.2 | 4.61µM* | 9.2µM* | ? | 9.2µM* | ?
CNS(=O)(=O)c1cccc(C(=O)OCc2cc(=O)oc3c(C)c(O)ccc23)c1 | 5.0 | 18.4µM* | ? | ? | -11.2% | ?
Cc1cc2cc(C)c3nnc(SCC(=O)N4CCN(C(=O)c5ccco5)CC4)n3c2cc1C | -73.8* | 11.6µM* | ? | 2.1% | 0.7% | ·
O=C(NCC(=O)N1CCCCCC1)c1ccc(Br)cc1 | -0.3 | -0.8% | 33.2% | 6.9% | -1.5% | 6.2%
Cc1cccc(-c2c3c(=O)n(C)c(=O)n(C)c3c3cnc4ccccc4n23)c1 | · | ? | -12.4% | · | · | ·
Cc1cc(=O)c2c(O)c3c(O)cc(O)c4c5c(O)cc(O)c6c(O)c7c(=O)cc(C)c8c1c2c(c34)c(c65)c78 | · | 8.2µM* | 16.4µM* | · | · | ·
CCOC(=O)c1c(NC(=O)C(C)OC(=O)C2=COCCO2)sc2c1CCCC2 (centres undefined) | 6.6 | ? | ? | ? | -0.3% | 11.3%
COc1ccc2c(c1)-c1ccccc1S(=O)(=O)N2C | 28.5 | ? | ? | ? | 5.0% | -25.8%
Cc1cccc(S(=O)(=O)NC(=O)C2(C)CCN2C(=O)Cc2ccc(-c3ccccc3)cc2)c1 (centres undefined) | 64.7 | ? | 3.8% | · | · | ·
CCNC(=S)Nc1ccc2c(c1)c(=O)n(C)n2-c1ccc(C(C)(C)C)cc1 | 6.7 | ? | 25.9µM* | · | · | ·
Clc1ccc(/C=C/c2ccncc2)cc1Cl | · | -18.4% | 10.1% | · | · | ·
Cc1onc(-c2ccccc2)c1-c1csc(N/N=C/c2ccccc2)n1 | 5.8 | 11.6µM* | ? | 6.8% | -4.3% | 3.4%
O=C(N/N=C/c1ccccc1F)c1ccccc1OCc1ccccc1 | 20.9 | 20.6µM* | ? | ? | 13.8% | ?
